# The list is not random: actives were taken first. Their share in the collection is about 3%.
# GDH-TPI counter-1 = GDH-TPI coupled enzyme inhibition counter-screen; GDH-TPI coupled enzyme counterscreen, NADH absorbance; inhibition, % at 4.8 µM; 360,000 tested, 1.2% active; AID 588335; in the data active means inhibition above about 30%
# Mtb BioA inh = BioA (M. tuberculosis) enzyme inhibition. purified M. tuberculosis BioA enzyme, plate reader. inhibition, % at 9.99 µM. 360,000 tested, 0.096% active. AID 602481; in the data active means inhibition above about 40%
# BH1578 lux ind = quorum light induction in luxS cqsA deficient V. cholerae. activation, % at 18.7 µM. V. cholerae BH1578 lux reporter, luminescence, 6 h. 350,000 tested, 0.16% active; in the data active means activation mostly above about 9.7%, no sharp cut-off
# FBA Mtb inh = inhibitors of M. tuberculosis fructose-bisphosphate aldolase; P9WQA3; purified M. tuberculosis FBA, fluorescence read-out; inhibition, % at 1 µM; 360,000 tested, 2.3% active
# Target sequence (P9WQA3 whole entry, looked up): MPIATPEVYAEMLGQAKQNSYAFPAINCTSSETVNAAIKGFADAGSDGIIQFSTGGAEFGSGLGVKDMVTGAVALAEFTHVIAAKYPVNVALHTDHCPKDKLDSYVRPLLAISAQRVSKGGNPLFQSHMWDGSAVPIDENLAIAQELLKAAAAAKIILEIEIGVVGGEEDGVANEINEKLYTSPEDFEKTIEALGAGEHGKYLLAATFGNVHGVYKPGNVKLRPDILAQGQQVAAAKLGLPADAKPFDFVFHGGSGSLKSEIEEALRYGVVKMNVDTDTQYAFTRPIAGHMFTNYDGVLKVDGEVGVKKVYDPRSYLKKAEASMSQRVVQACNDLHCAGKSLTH
# Mtb FBA confirm = Mtb FBA inhibition, confirmed | shares compounds with FBA Mtb inh | purified M. tuberculosis FBA, fluorescence read-out | inhibition, % at 1 µM | 5,600 tested, 78% active | AID 651616
# GDH-TPI counter-2 = inhibits GDH-TPI coupling enzymes, flagging Mtb FBA hits | inhibition, % at 1 µM | 5,600 tested, 81% active | AID 652141 | shares compounds with FBA Mtb inh | GDH-TPI coupled enzyme counterscreen, fluorescence; in the data active means inhibition above about 10%
# Hits are given with their value; – = inactive; · = not tested or not shown; + = active, no number. Unless noted, no stated cut-off is given here; in the data, active means inhibition above about 27%; inactive means the rest.
SMILES,GDH-TPI counter-1,Mtb BioA inh,BH1578 lux ind,FBA Mtb inh,Mtb FBA confirm,GDH-TPI counter-2
Cc1cc(N2CCN(C)CC2)n2cc(-c3ccc(F)cc3)nc2n1,–,–,–,69,41,37
COc1cccc(OC)c1C(=O)NC(=S)NNC(=O)[C@H]1C[C@@H]1c1ccccc1,–,–,–,–,·,·
COc1ccccc1-c1coc2c(CN3CCOCC3)c(O)ccc2c1=O,–,–,–,73,153,124
Cc1cc(C)c2cc(C#N)c(N3CCCC3)nc2c1,–,–,–,36,–,–
Cc1ccccc1-c1nc2cc(NC(=O)C3CC3)ccc2o1,–,–,–,107,–,15
COc1ccc(C(=O)NCCNc2nc3ccc(C)cc3cc2C#N)cc1,–,–,–,47,55,42
COc1ccc(C2C(C(=O)N3CCOCC3)=C(C)NC3=C2C(=O)CC(C)(C)C3)c(OC)c1 (centres undefined),–,·,–,58.4,+,+
CC(C)CC(=O)Nc1ccc(-c2nc3ccccc3c(=O)o2)cc1,–,·,–,–,·,·
CNC(=O)C[C@@H]1CC[C@@H]2[C@H](COc3ccc(NC(=O)NC(C)C)cc3C(=O)N2C)O1,·,–,·,·,·,·
CCN1C(=O)[C@H]2[C@@H](c3ccc(-c4ccc(F)cc4)c(OC)c3)N[C@@](C)(C(=O)OC)[C@H]2C1=O,–,–,–,–,·,·
O=C(CSCC(=O)Nc1cccc2ccccc12)Nc1cccc2ccccc12,–,–,–,–,·,·
O=C(Nc1nccs1)c1ccccc1N=Cc1ccccc1,–,–,–,87,–,–
CCC1(c2ccc(F)cc2)NC(=O)N(CC(=O)N2CC(=O)Nc3ccccc32)C1=O (centres undefined),–,–,–,29,163,116
CCN1CCCC1CNC(=O)c1[nH]c2ccc(OC)cc2c1C (centres undefined),–,–,–,45.0,+,+
COCc1c(Br)c(C)[nH]c(=O)c1C#N,–,–,–,32.1,70.9,49.6
Cc1ccccc1N(C(=O)c1snc(C(N)=O)c1N)C(C(=O)NC1CCCCC1)c1ccc(O)cc1 (centres undefined),–,–,–,35,–,–
O=C(NCCc1ccc(Cl)cc1Cl)C1=CC=CN2CCS(=O)(=O)N=C12,–,–,–,27,178,129
C=CCOc1c(CNc2cccc(C(=O)O)c2)cccc1OC,–,–,–,29.2,39.5,52.7
CCOc1cc(-c2nc3c(C)cccn3c2NCC2CCCO2)ccc1O (centres undefined),–,–,–,84,131,108
CCC(C)NCC(=O)Nc1ccc(-c2nc3cc(NC(=O)CNC(C)CC)ccc3o2)cc1 (centres undefined),–,–,–,99,148,110
O=C(Nc1ccc2oc(-c3cccc4ccccc34)nc2c1)c1ncn[nH]1,36,–,–,66,36,29
O=c1[nH]cnc2nn(-c3ccccc3)nc12,–,–,–,98.7,–,–
S=C(NCc1ccccc1)Nc1cccc2ccccc12,–,–,–,–,·,·
CCC1CCCN1Cn1cnc2c([nH]c3ccccc32)c1=O (centres undefined),–,–,–,–,·,·
CCOC(=O)N(C)C[C@H]1OCc2cn(nn2)CCCC(=O)N([C@H](C)CO)C[C@H]1C,·,–,·,·,·,·
SMILES,GDH-TPI counter-1,Mtb BioA inh,BH1578 lux ind,FBA Mtb inh,Mtb FBA confirm,GDH-TPI counter-2
CC(C)CNC(=S)N(CCN(C)C)Cc1cc2cc3c(cc2[nH]c1=O)OCO3,–,–,–,–,·,·
CCOC(=O)C1=C(C)NC2=C(C(=O)CC(C)(C)C2)C1c1cccc(C)n1 (centres undefined),–,–,–,37,174,159
COCCNC(=O)C1(C)Cc2c(-c3ccc4c(c3)OCO4)ccnc2O1 (centres undefined),–,–,–,95.6,71.3,51.2
COC(=O)C1(C)CCc2c(ccc3ccccc23)C1=O (centres undefined),·,·,·,35,56,47
CCC(C)NC(=O)c1cn(CCOC)c(=O)c2c1c1ccccc1n2C (centres undefined),–,·,–,–,·,·
CCOc1ccc2oc(C(=O)OCC(=O)NC3CCCCC3)c(C)c2c1,–,–,–,–,·,·
C[C@@H]1CCCCO[C@@H](CN(C)C(=O)Nc2ccccc2)[C@@H](C)CN([C@@H](C)CO)C(=O)c2cc(NC(=O)Nc3ccc4c(c3)OCO4)ccc2O1,·,–,·,·,·,·
Cn1c(CN2CCOCC2)nnc1SCC(=O)Nc1cc(Cl)ccc1Cl,–,–,–,27,–,–
O=[N+]([O-])c1ccc(NN=Cc2cccc([N+](=O)[O-])c2)cc1,–,–,–,–,·,·
CCCNC(=O)N1[C@@H]2CN(C(=O)NC(C)C)c3ccccc3[C@@H]2[C@@H]1CO,·,–,·,·,·,·
CCC(=O)Oc1ccc2c(C)cc(=O)oc2c1C(=O)CC,–,–,–,–,·,·
Cc1nc2ccc(NC(=O)N3CCCCC3)cc2nc1C,–,–,–,63,159,130
CN(C)c1ccc(/C=N/NC(=O)c2ccccn2)cc1,–,·,–,–,·,·
COC(=O)[C@]1(C)N[C@H](c2ccc(-c3cccc(Cl)c3)c(OC)c2)[C@@H]2C(=O)N(C)C(=O)[C@@H]21,–,–,–,38,47,41
O=C(N/N=C/C=C/c1ccccc1)NC1CCCCC1,–,·,–,68.1,167.4,145.3
Cc1noc(C)c1S(=O)(=O)N(C)C[C@@H]1Oc2ccc(NS(=O)(=O)c3cccs3)cc2CC(=O)N([C@@H](C)CO)C[C@H]1C,·,–,·,·,·,·
CSc1nc2nccc(-c3ccc(Oc4ccccc4)cc3)n2n1,–,–,–,–,·,·
Oc1ccccc1C=NNC(=S)NC1CC2C=CC1C2 (centres undefined),–,–,–,–,·,·
CCCNC(=O)C1(CC2CC(c3ccccc3)=NO2)CCN(C(=O)c2cc(OCC)c(OCC)c(OCC)c2)CC1 (centres undefined),–,–,–,29,169,128
O=C(Nc1cccc2ccccc12)N1CCN(c2ccccc2)CC1,–,–,–,27,115,100
COc1ccc2nc3oc(C(=O)N4CCC(C(N)=O)CC4)cc3cc2c1,–,–,·,98,+,154
COc1ccccc1N=Cc1c(C)c(C#N)c2[nH]c3ccccc3n2c1=O,–,–,–,–,·,·
C[C@@H]1CN([C@H](C)CO)C(=O)c2cc(-c3ccc(F)cc3)cnc2O[C@H]1CN(C)C(=O)NC1CCCC1,·,–,·,·,·,·
CCOc1ccccc1N(C(=O)c1snc(C(N)=O)c1N)C(CC)C(=O)NC1CCCC1 (centres undefined),–,–,–,–,·,·
Cc1c(O)ccc2c3c(c(=O)oc12)CCC(C)C3 (centres undefined),–,–,–,103.1,+,+
Nc1c(C(=O)NCCN2CCOCC2)c2nc3ccccc3nc2n1Cc1ccco1,–,–,–,86,98,96
O=C(N/N=C/c1cccc(O)c1)NC1CCCCC1,–,·,–,–,·,·
COc1ccc2[nH]c3c(=O)n4c(nc3c2c1)SCCC4,–,–,–,71.2,103.5,87.7

# Screening results (PubChem)
